D1 PAM – potentiators of human D1 dopamine receptor. P21728. HEK293 TREx D1 cells, calcium flux, dopamine EC20 potentiation. potentiation, % at 10 µM. 360,000 compounds, 0.036% hits. AID 504651; in the data active means potentiation above about 30%; further: 0% is about no effect
Target sequence (P21728 whole entry, looked up): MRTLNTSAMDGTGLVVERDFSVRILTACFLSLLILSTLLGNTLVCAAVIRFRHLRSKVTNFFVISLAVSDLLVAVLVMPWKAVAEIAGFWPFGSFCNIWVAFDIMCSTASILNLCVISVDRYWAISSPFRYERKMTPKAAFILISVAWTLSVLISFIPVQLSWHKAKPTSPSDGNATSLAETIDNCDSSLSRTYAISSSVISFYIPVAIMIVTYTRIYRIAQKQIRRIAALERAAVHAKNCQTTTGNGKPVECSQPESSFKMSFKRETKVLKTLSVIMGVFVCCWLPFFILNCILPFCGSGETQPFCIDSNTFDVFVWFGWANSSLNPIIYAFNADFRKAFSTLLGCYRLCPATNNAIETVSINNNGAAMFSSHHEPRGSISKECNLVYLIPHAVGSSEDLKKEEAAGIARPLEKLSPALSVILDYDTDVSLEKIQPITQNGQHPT
DRD3 agonist – activates the human D3 dopamine receptor | P35462 | D3R DiscoveRx beta-arrestin cells, luminescence, 90 min | max activation, % | 410,000 compounds, 0.58% hits | AID 652048; in the data active means max activation above about 30%; further: 0% is about no effect
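Agonist mode: compounds and dopamine controls were applied to plated cells for 90 min at 37 degrees C after an overnight attachment at 1500 cells/well. Luminescent read-out followed 30 - 60 minutes at room temperature with DiscoveRx detection reagent.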
D1 ag – human D1 receptor agonism | HEK293 T-REx D1 cells, calcium flux, agonist mode | activation, % at 2 µM | 360,000 compounds, 1% hits; in the data active means activation above about 30%; further: 0% is about no effect
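Tetracycline-induced HEK293 TREx D1 cells, force-coupled to calcium signalling, were dye-loaded with a no-wash calcium kit. Compound was pin-added after a 10 s baseline. Fluorescence was read kinetically at 1 cycle/s for 180 s, with calcium rises flagged as agonism.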
D1 antagonist – antagonists of human D1 dopamine receptor; HEK293 TREx D1 cells, calcium flux, dopamine EC80; active compounds read low; AID 504652; 360,000 compounds, 3.2% hits; P21728; activity change, negative = inhibition, % at 10 µM; in the data active means activity change below about -30%; further: on the % scale 0 is the no-effect control and ±100 the full control effect
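Compound effects on dopamine-evoked calcium signalling were measured in tetracycline-induced HEK293 Trex D1 cells. Dopamine at EC80 followed a 180 s compound pre-read, and fluorescence was tracked kinetically for 180 s more.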
DRD3 antagonist – antagonists of human D3 dopamine receptor; D3R cells, DiscoveRx beta-arrestin luminescence, antagonist mode; active compounds read low; P35462; 360,000 compounds, 2.5% hits; max response, negative = inhibition, %; in the data active means max response below about -50%; inconclusive means no clear call, values can overlap the other calls; further: on the % scale 0 is the no-effect control and ±100 the full control effect
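Cells expressing the human receptor were seeded at 1500 cells/well, incubated overnight at 37 degrees C in 5% CO2, then exposed to library compounds with dopamine controls for 90 minutes at 37 degrees C before luminescent detection.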
The depositor's hits bear a star; ? = inconclusive; · = no result shown; ! = not confirmed by another sample. Only some compounds are listed: those with a hit (about 6.1% of all), similar ones and a draw of the others.

SMILES | D1 PAM | DRD3 agonist | D1 ag | D1 antagonist | DRD3 antagonist
CCOc1cc(CNC(C)C(O)c2ccccc2)cc(Cl)c1OCC (stereo not given) | -5 | 1 | 39* | -6 | 12
CCc1ccc(OCC(=O)N2CCN(CCc3ccncc3)CC2)cc1 | 0 | -13 | 10 | -9 | ·
CC1(C)C2CC=C(CN3CCOCC3)C1C2 (stereo not given) | -3 | 2 | 3 | 2 | -53*
O=c1[nH]c(=O)n(Cc2ccc(F)cc2)c(O)c1C=Nc1ccc(Cl)cc1 | -5 | 16 | 3 | -1 | 6
CC(=O)OCC[N+](C)(C)C | 2 | 5 | 46*! | 17 | ?
COc1c(C)cc(C(=O)C2CCCN(Cc3cccc(C)n3)C2)cc1C (stereo not given) | -2 | -2 | 4 | 8 | 14
CC[C@H](O)C(C[C@H](C)N(C)C)(c1ccccc1)c1ccccc1 | · | -7 | · | · | ·
Fc1ccc(CN2CCN(c3ccc(Cl)cc3)CC2)cc1 | -6 | 0 | 3 | 3 | -52*
c1ccc(CN2CCN(Cc3ccc4c(c3)OCCO4)CC2)cc1 | 2 | -15 | -1 | -3 | -76*
CN(C)C(=S)SSC(=S)N(C)C | -3 | 6 | 4 | 19 | -74*
C[C@]12C=CC(=O)C=C1CC[C@@H]1[C@@H]2CC[C@@]2(C)[C@H]1CC[C@]2(C)O | · | -9 | · | · | ·
CN1C(=O)C(=Cc2sc(=O)n(-c3ccccc3)c2N2CCCCC2)C(=O)N(C)C1=O | -4 | 1 | 67* | -3 | -9
FC(F)(F)c1ccc2c(c1)N(CCCN1CCN(CCCl)CC1)c1ccccc1S2 | -4 | -18 | 10 | · | -78*
CCN1C[C@]2(COC)[C@H](O)C[C@H](OC)[C@@]34[C@@H]5C[C@@]6(O)[C@H](OC(=O)c7ccccc7)[C@@H]5[C@@](OC(C)=O)([C@@H]([C@H](OC)[C@H]23)[C@@H]14)[C@@H](O)[C@@H]6OC | · | -16 | · | · | ·
Cc1ccc(CN2CCN(C)CC2)c(C)c1 | -3 | 2 | -1 | -17 | -16
CCN(CC)S(=O)(=O)c1ccc(NN=C(C#N)C#N)cc1 | -4 | 10 | 37* | -8 | 3
COc1ccccc1OCC(=O)N1CCN(Cc2ccc3c(c2)OCO3)CC1 | -5 | -2 | 1 | -1 | -2
COCCCN1CCN(c2nnc3n2-c2sc(Br)cc2C(c2ccccc2Cl)=NC3)CC1 | 8 | -6 | 2 | 1 | -57*
CCOP(=O)(OCC)Oc1cc(C)c(N(C)C)c(C)c1 | -2 | 6 | 1 | 26 | 12
COc1cc(/C=C/C(=O)c2c(O)n(CCc3ccccc3)c(=O)[nH]c2=O)ccc1O | 0 | 0 | 42* | 9 | -16
CCn1nc(/C=C/c2ccccc2)nc2c(=O)n(C)c(=O)nc1-2 | -5 | -10 | 0 | -4 | ?
CN[C@H]1C[C@@H](N)[C@H](O)[C@@H](O[C@@H]2O[C@H](CO)[C@H](O)[C@@H]3OC4(O[C@H]23)O[C@H](C(N)CO)[C@H](O)[C@H](O)[C@H]4O)[C@@H]1O (stereo not given in full) | · | -3 | · | · | ·
COc1cc(C[C@H](C)N)c(OC)cc1C | · | -20 | · | · | ·
C=CCN1CC[C@]23CCCC[C@H]2[C@H]1Cc1ccc(O)cc13 | · | -19 | · | · | ·
O=C1NC(=O)N(c2ccccc2)C(=O)/C1=C/c1ccc(Sc2ccccc2)o1 | 1 | 5 | 0 | 8 | -18
SMILES | D1 PAM | DRD3 agonist | D1 ag | D1 antagonist | DRD3 antagonist
NCCc1ccc(O)cc1 | -4 | 32* | 2 | 0 | 3
COc1ccccc1N1CCN(Cc2cnc(-c3ccccc3)[nH]2)CC1 | -11 | -27 | 4 | -15 | -83*
COc1ccc(CN2CCN(Cc3ccccc3)CC2)c(OC)c1 | -12 | -37 | 2 | -4 | -113*
COc1ccc(N2C(=O)NC(=O)/C(=C\c3ccccc3[N+](=O)[O-])C2=O)cc1 | 0 | 7 | 1 | -3 | 3
Fc1cccc(F)c1CN1CCN(c2ccc(Cl)cc2)CC1 | -4 | -12 | 1 | -2 | -16
Cc1ccccc1-n1c(O)c(C=Nc2ccc3c(c2)OCO3)c(=O)[nH]c1=O | -10 | 5 | 1 | 5 | 9
COC(=O)C(O)(c1ccc(NC(=O)NC2CCCCC2)cc1)C(F)(F)F (stereo not given) | -1 | -4 | 5 | -8 | 8
CCOc1ccccc1-n1c(O)c(C=Nc2ccc(N(CC)CC)cc2)c(=O)[nH]c1=O | -1 | -15 | 37* | 10 | ?
Cc1cc(C)cc(-n2c(O)c(C=Nc3ccc(N4CCOCC4)cc3)c(=O)[nH]c2=S)c1 | 0 | -2 | 35* | -4 | -5
Clc1ccc2[nH]c3c(c2c1)CCNC3 | -7 | -17 | 9 | -7 | -70*
CCN1CCN(Cc2ccccc2C)CC1 | 1 | -13 | 2 | -4 | -66*
CC(CN1CCOCC1)C(C#N)(c1ccccc1)c1ccccc1 (stereo not given) | · | -15 | · | · | 7
CCN1CCN(C(=O)COc2ccc(S(=O)(=O)N3CCOCC3)cc2Cl)CC1 | -1 | -23 | 0 | 6 | 2
CC(=O)OC1N=C(c2ccccc2)c2ccccc2NC1=O (stereo not given) | -7 | 8 | 4 | -17 | -50*
O=c1cc(C(F)(F)F)c2cc3c4c(c2o1)CCCN4CCC3 | -8 | 0 | 330* | -65* | 6
Oc1ccc([C@H]2CNCc3c2ccc(O)c3O)cc1O | · | 10 | · | · | ·
ClC=C(Cl)Cl | · | 3 | · | · | ·
CCN(CC)c1ccc(N=Cc2c(O)n(-c3ccccc3)c(=O)[nH]c2=O)cc1 | -1 | 1 | 86* | -1 | 22
CNC(C)Cc1ccccc1OC (stereo not given) | · | -12 | · | · | ·
Nc1ccc2ccc3cccc[n+]3c2c1 | 12 | -8 | 131* | -26 | -14
COC1CCC(OC2CC(C3(C)CCC4(CC(O)C(C)C(C(C)/C=C(\C)C(=O)C(C)CC(C)C(=O)O)O4)O3)OC3(OC(C4OC(O)(CO)C(C)CC4C)CC3C)C2C)OC1C (stereo not given) | · | 71* | · | · | 133
O=[N+]([O-])C(Br)(CO)CO | · | -1 | · | · | ·
CCCC(C)C1(CC)C(=O)NC(=O)NC1=O (stereo not given) | · | -9 | · | · | ·
CC(Cc1ccccc1)NC(=O)/C=C/c1ccc(Cl)cc1 (stereo not given) | -9 | 2 | 1 | -32* | 6
COc1ccccc1CNCCc1ccc(F)cc1 | -2 | -17 | 8 | -3 | -55*
CNC(=S)NC1CC2CCCC(C1)N2CC(C)C (stereo not given) | · | -8 | · | · | 15
COc1ccccc1CN1CCN(Cc2ccc(Cl)cc2)CC1 | -5 | -15 | 2 | -28 | -96*
CC1=NN(c2ccccc2)C(=O)C1/C=C1\C(=O)NC(=O)N(c2cc(C)cc(C)c2)C1=O (stereo not given) | 6 | 1 | 1 | 6 | 40
NP(=O)(OCCCc1ccccc1)c1ccccc1 (stereo not given) | 1 | 36* | 3 | 5 | -15

Screening data deposited in PubChem by National Center for Advancing Translational Sciences (NCATS).
